Source: PubChem BioAssay (NCATS)
Several values for one entry are separate records, joined by “and”; a condition that tells them apart may be missing. Equal entries are not always repeated. Inconclusive results are not listed. Activity calls are given as the source filed them. The call rests on the fitted dose curve; in most records, active means well fitted curve in the direction sought with a large enough effect; inconclusive means small, poorly fitted or top-dose-only effect, or another doubt; inactive means no such curve, though single readings can be large; an effect the other way counts as inactive or inconclusive.

How the values were obtained:
[1] = qHTS to identify inhibitors of the type 1 interferon - major histocompatibility complex class I in skeletal muscle: primary screen against the NCATS LOPAC collection (AID 1347405);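 further: human myoblasts with HiBiT tag on endogenous HLA-B stimulated by IFN-beta; lytic HiBiT luminescence reporting HLA-B protein level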
Outline: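 IFN-beta-stimulated (4 ng/ml) HLA-B HiBiT knock-in myoblasts, compound-treated 24 hrs up to 46 uM final; signal via LgBiT complementation and furimazine luminescence.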

[2] = qHTS to identify inhibitors of the type 1 interferon - major histocompatibility complex class I in skeletal muscle: primary screen against the NCATS Pharmaceutical Collection (AID 1347407);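 further: luminescence of HiBiT knocked into endogenous HLA-B as interferon-induced MHC class I level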
Outline: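 Compounds […] were added to CRISPR-engineered HLA-B-HiBiT C25cl48 human myoblasts with 4.0 ng/ml IFN-beta. After 24 hrs at 37 C, cells were lysed and HiBiT luminescence measured.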

[3] = qHTS for inhibitors of adenylyl cyclases using a fission yeast platform: a pilot screen against the NCATS LOPAC library (AID 1347410)
Outline: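 GFP from fbp1-GFP reporter, read by Acumen laser cytometry, indicates AC inhibition in fission yeast expressing AC9, GNAS and PDE4D2. Cells grown 18 h in the dark at 30C with compounds, final up to 57 uM.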

[4] = qHTS to identify inhibitors of the type 1 interferon - major histocompatibility complex class I in skeletal muscle: primary screen against the NCATS Mechanism Interrogation Plate v5.0 (MIPE) Libary (AID 1347411); further: nearly all actives have a fitted effect of over 65% in size
Outline: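 IFN-beta-driven (4 ng/ml) HLA-B-HiBit expression in CRISPR-tagged C25cl48 myoblasts; compounds 11-pt, 1:3, max 46 uM, 24 hr exposure; lytic NanoLuc complementation luminescence.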

[5] = biological target: Protein phosphatase 1D (Homo sapiens) (UniProt O15297); assay: RapidFire Mass Spectrometry qHTS Assay for Modulators of WT P53-Induced Phosphatase 1 (WIP1) (AID 1347424);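 further: amount of dephosphorylated VEPPL-S-QETFS peptide product formed by WIP1; series mostly up to about 63 µM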
Outline: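 RapidFire mass spectrometry measured dephosphorylated peptide after 5 min room-temperature reaction of 2 uM VEPPL-pS-QETFS with 10 nM WIP1 (50 mM Tris-HCl pH 7.5, 30 mM MgCl2, 0.1 mM EGTA, BSA), following 1 hr compound preincubation; 1 uM isotope-labelled product standard.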

[6] = biological target: Protein phosphatase 1D (Homo sapiens) (UniProt O15297); assay: Rhodamine-PBP qHTS Assay for Modulators of WT P53-Induced Phosphatase 1 (WIP1) (AID 1347425)
Outline: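 WIP1 (5 nM final) was preincubated with compound for 1 hour at room temperature. It then dephosphorylated 10 uM VEPPL-pS-QETFS peptide in Tris-HCl pH 7.5 with 30 mM MgCl2. Released Pi was detected by 10 uM Rh-PBP fluorescence (ex 525/em 598 nm) read at 1-min intervals for 11 min, as delta f1 - f0.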

[7] = Validation qHTS assay for inhibitors of Activation Induced Cytidine Deaminase (AID): UDG Counterscreen signal (AID 1347427)
Outline: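 Fluorescence at 560 nm excitation, 665 nm emission reports UDG signal after 250 mM NaOH (2x) addition and 30 min. Enzymes (AID 1 uM, UDG 2 U/mL, at 4/3x) preincubated 10 min with compound, then 4 h with 4x 250 nM DJC20/DJC23 substrate at room temperature.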

[8] = biological target: Single-stranded DNA cytosine deaminase (Homo sapiens) (UniProt Q9GZX7); assay: Validation qHTS assay for inhibitors of Activation Induced Cytidine Deaminase (AID): AID signal (AID 1347429)
Outline: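 Compounds (up to 114 uM final) are tested against AID plus UDG using DJC20/DJC23 FRET substrate. Reactions incubate 4 hr at room temperature, receive NaOH for 30 min, and are read at Ex 540/Em 590 nm.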

[9] = Primary qHTS for inhibitors of La Crosse Virus (LACV) - induced cell death in SH-SY5Y cells (AID 1508616);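 further: top concentration of the series differs between compounds; higher means more rescue of cells from virus-induced death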
Outline: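 Screening measures cell viability in LACV-infected SH-SY5Y cultures. Compound was added before virus (0.01 MOI), and ATP was detected by luminescence 6 days later.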

[10] = biological target: Calcium and integrin-binding protein 1 (Homo sapiens) (UniProt Q99828); assay: Validation qHTS for Identification of Calcium Integrin Binding protein 1 (CIB1) Competitor (AID 1508618)
Outline: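 Fluorescence polarization with 1 uM CIB1-GST and 100 nM FITC-alphaIIb peptide in HEPES pH 7.4, NaCl, 5 mM CaCl2, Tween20. Compounds at up to 114 uM final, preincubated with protein 15 min; read after 15 min more at RT.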

[11] = biological target: Calcium and integrin-binding protein 1 (Homo sapiens) (UniProt Q99828); assay: Primary qHTS for Identification of Calcium Integrin Binding Protein 1 (CIB1) Competitor (AID 1508620);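 further: GST tagged CIB1 binding a fluorescein labelled alphaIIb integrin peptide tracer; top concentration of the series differs between compounds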
Outline: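 CIB1-GST (1 uM final) and compound incubated 15 min at room temperature before adding FITC-alphaIIb peptide tracer (100 nM final). Competition for binding read by fluorescence polarization (ex 480, em 540) after another 15 min at room temperature.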

[12] = Confirmatory qHTS for small molecule stabilizers of the endoplasmic reticulum resident proteome: Secreted ER Calcium Modulated Protein (SERCaMP) assay (AID 1508628); further: nearly all actives have a fitted effect of over 40% in size; further: potency means the concentration at half of the fitted maximal effect
Outline: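 GLuc-SERCaMP-expressing SH-SY5Y cells, pretreated 16 h with compound, are challenged with thapsigargin to empty ER calcium stores; after 4 h, coelenterazine is added directly to the medium and luminescence is imaged.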

[13] = Primary qHTS for small molecule stabilizers of the endoplasmic reticulum resident proteome: Secreted ER Calcium Modulated Protein (SERCaMP) assay (AID 1508630)
Outline: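 The SH-SY5Y reporter protocol was run at 3 concentrations up to 38.3 uM (primary) or 11 concentrations (follow-up): 16 h compound, 100 nM thapsigargin for 4 h, then extracellular luciferase luminescence.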

Measured: Potency

Chain of Protein phosphatase 1D (Homo sapiens) (O15297 whole entry, looked up): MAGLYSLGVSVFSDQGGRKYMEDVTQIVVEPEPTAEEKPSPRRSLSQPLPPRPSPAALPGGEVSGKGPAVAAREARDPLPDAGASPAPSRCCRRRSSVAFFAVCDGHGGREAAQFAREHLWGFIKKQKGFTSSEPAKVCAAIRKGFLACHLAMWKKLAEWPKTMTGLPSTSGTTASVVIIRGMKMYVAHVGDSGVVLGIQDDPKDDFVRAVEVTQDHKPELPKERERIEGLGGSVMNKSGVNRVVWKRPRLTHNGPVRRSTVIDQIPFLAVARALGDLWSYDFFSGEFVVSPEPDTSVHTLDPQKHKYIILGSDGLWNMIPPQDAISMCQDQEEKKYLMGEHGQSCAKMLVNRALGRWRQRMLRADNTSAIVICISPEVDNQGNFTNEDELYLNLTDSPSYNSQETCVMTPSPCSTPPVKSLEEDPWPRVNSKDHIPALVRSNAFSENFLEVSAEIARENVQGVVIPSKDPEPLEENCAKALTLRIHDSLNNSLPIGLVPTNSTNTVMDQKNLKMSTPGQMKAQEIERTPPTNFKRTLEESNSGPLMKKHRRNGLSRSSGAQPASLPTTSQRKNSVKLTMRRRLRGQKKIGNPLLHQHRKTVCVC
Chain of Calcium and integrin-binding protein 1 (Homo sapiens) (Q99828 whole entry, looked up): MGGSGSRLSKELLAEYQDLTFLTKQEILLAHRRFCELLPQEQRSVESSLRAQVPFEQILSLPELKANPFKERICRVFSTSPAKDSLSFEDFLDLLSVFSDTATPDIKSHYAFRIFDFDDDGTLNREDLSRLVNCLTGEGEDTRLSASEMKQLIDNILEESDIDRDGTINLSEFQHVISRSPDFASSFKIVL
Chain of Single-stranded DNA cytosine deaminase (Homo sapiens) (Q9GZX7 whole entry, looked up): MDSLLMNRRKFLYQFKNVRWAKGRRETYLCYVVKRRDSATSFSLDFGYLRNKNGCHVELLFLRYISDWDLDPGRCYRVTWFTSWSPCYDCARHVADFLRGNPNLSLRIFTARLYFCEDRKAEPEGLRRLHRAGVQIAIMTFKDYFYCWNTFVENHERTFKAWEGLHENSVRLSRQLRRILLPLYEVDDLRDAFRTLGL

COc1ccccc1N1CCN(CC(O)COc2cccc3ccccc23)CC1 (stereo not drawn)
inactive: [1] | [2] | [3] | [4] | [5] | [6] | [7] | [8] | [9] | [10] | [11]

NC(CO)C(=O)NNCc1ccc(O)c(O)c1O (stereo not drawn)
inactive: [1] | [2] | [3] | [4] | [5] | [6] | [7] | [8] | [9] | [10] | [11]

COc1ccccc1OCC(O)CN1CCN(CC(=O)Nc2c(C)cccc2C)CC1 (stereo not drawn)
inactive: [1] | [2] | [3] | [4] | [5] | [6] | [7] | [8] | [9] | [10] | [11]

CN1CCC(=C2c3ccccc3C=Cc3ccccc32)CC1
active: [12] 20 µM and 15.8 µM
inactive: [1] | [2] | [3] | [4] | [5] | [6] | [7] | [8] | [9] | [10] | [11]

CC(C)NCC(O)COc1ccc(CCOCC2CC2)cc1 (stereo not drawn)
inactive: [1] | [2] | [3] | [4] | [5] | [6] | [7] | [8] | [9] | [10] | [11]

CN1C(C(=O)Nc2ccccn2)=C(O)c2ccccc2S1(=O)=O
inactive: [1] | [2] | [3] | [4] | [5] | [6] | [7] | [8] | [9] | [10] | [11]

CCCNCC(O)COc1ccccc1C(=O)CCc1ccccc1 (stereo not drawn)
inactive: [1] | [2] | [3] | [4] | [5] | [6] | [7] | [8] | [9] | [10] | [11] | [12]

CC(C(=O)O)c1cccc(C(=O)c2ccccc2)c1 (stereo not drawn)
inactive: [1] | [2] | [3] | [4] | [5] | [6] | [7] | [8] | [9]

NCCc1cnc[nH]1
inactive: [1] | [2] | [3] | [4] | [5] | [6] | [7] | [8] | [9] | [10] | [11]

NCCS(=O)(=O)O
inactive: [1] | [2] | [3] | [4] | [5] | [6] | [7] | [8] | [9] | [10] | [11]

O=C(c1ccc(OCCN2CCCCC2)cc1)c1c(-c2ccc(O)cc2)sc2cc(O)ccc12
inactive: [1] | [2] | [3] | [4] | [5] | [6] | [7] | [8] | [9] | [10] | [11] | [12]

N[C@@H](Cc1c[nH]c2ccc(O)cc12)C(=O)O
inactive: [1] | [2] | [3] | [4] | [5] | [6] | [7] | [8] | [9] | [10] | [11] | [13]

CNCCCC12CCC(c3ccccc31)c1ccccc12
inactive: [1] | [2] | [3] | [4] | [5] | [6] | [7] | [8] | [9] | [10] | [11]

CN(C)CCOC(c1ccccc1)c1ccccc1
inactive: [1] | [2] | [3] | [4] | [5] | [6] | [7] | [8] | [9] | [10] | [11] | [13]

CCN1CCCC1CNC(=O)c1cc(S(=O)(=O)CC)c(N)cc1OC (stereo not drawn)
inactive: [1] | [2] | [3] | [4] | [5] | [6] | [7] | [8] | [9] | [10] | [11]
